Reference: PubChem BioAssay AID1745847 (National Center for Advancing Translational Sciences (NCATS), 2022)
The campaign covered roughly 2,100 compounds. About 670 (32%) were called active. Not shown: some 50% with an inconclusive outcome. Some of the results follow. Values without a mark were called inactive. The call rests on the fitted dose curve; in most records, active means well fitted inhibition curve with a large enough effect; inconclusive means small, poorly fitted or top-dose-only effect; inactive means no such curve, though single readings can be large or run the other way.

Test: CMV-Luciferase Counterscreen for Inhibitors of ATXN expression; further: nearly all actives have a fitted effect of over 55% in size
Conditions: HEK-293 CMV-luciferase reporter, luminescence, 24 h; series mostly up to 57.5 µM
Source text: PI: Daniel Scoles Ph.D. University of Utah School of Medicine, Salt Lake City, Utah MLPCN Grant: NS073009 Spinocerebellar ataxia type 2 (SCA2) is a multisystem neurodegenerative disease caused by a dominantly acting mutation leading to expansion of a polyQ domain in the ataxin-2 protein (ATXN2). SCA2 patients develop progressive ataxia and later lose function in other neuronal systems. Prominent parkinsonian signs develop in some patients. Like many neurodegenerative disorders, no symptomatic or disease-modifying treatments are known. The primary objective of the proposed research is to identify compounds inhibiting ATXN2 expression and to test them for efficacy in SCA2 mouse models. We have developed a cell-based assay paired with an in vivo mouse model using identical luciferase expression constructs. This approach takes advantage of an ATXN2-luciferase transgene, with the luciferase gene flanked by the upstream and downstream portions of the ATXN2 gene. Here we describe a 5-7 dose quantitative high thoroughput screen (qHTS) for compounds lowering ATXN2 expression. We screened the NIH Molecular Libraries Small Molecule Repository (MLSMR) and NCGC's mechanistically annotated (MIPE) and drug repurposing (NPC) collections of compounds for lowering expression of an ATXN2-luciferase reporter in HEK-293 cells. The assay is a multiplexed cell viability assay to ensure target reduction in the absence of cytotoxicity. Secondary qHTS assays included a CMV-luciferase reporter expressed in HEK-293 cells as well as a biochemical assay using recombinant luciferase to detect inhibitors of the reporter enzyme. Compounds that inhibit ATXN2 expression but is not cytotoxic were selected for confirmatory and secondary screens.
PROTOCOL TABLE (as described by Inglese J, Shamu CE and Guy RK. 2007) SEQUENCE No. (e.g., 1, 2, 3, etc.); PARAMETER (e.g., Cells, Incubation, Reagent, etc.); VALUE; DESCRIPTION. 1; Cells; 4 uL; white, solid bottom, 1536-well Greiner assay plate. 2; Incubation; 2 hr; 37 degree C in 5% humidified CO2. 3; Compounds; 23 nL; Kalypsis pintool (Wako USA) equipped with a 1536-well pin head. 4; Incubation; 24 hr; 37 degree C in 5% humidfified CO2. 5; Reagent; 1 uL; Gly-Phe-7-Amino-4-trifluoromethylcoumarin. 6; Incubation; 30 min; 37 degree C in 5% humidfified CO2. 7; Detection; Fluorescence; Viewlux plate reader (PerkinElmer). 8; Reagent; 3 uL; SteadyGlo luciferase solution (Promega). 9; Incubation; 5 min; room temperature. 10; Detection; Luminescence; ViewLux plate reader (PerkinElmer). NOTES (numbers refer to Sequence numbers above) 1. HEK-293 cells expressing CMV-luciferase reporter (designated as SC cells) were suspended in phenol-red free DMEM and dispensed in assay plates using a Multidrop Combi dispenser (Thermo Fisher Scientific). 2. Assay plates were incubated. Evaporation was prevented by covering assay plates with metal lids containing holes to allow gas diffusion. 3. Compounds were added in a dose response manner with the final concentrations of 57, 11.4, 2.28, 0.46, 0.091, 0.018, 0.0037 uM. Vehicle-only plates, with DMSO being pin-transferred to columns 5-48, were inserted uniformly at the beginning and the end of each library to monitor and record any shifts in assay performance. 5. 125 uM Gly-Phe-7-Amino-4-trifluoromethylcoumarin (MP Biomedicals) working concentration was used at a final concentration of 25 uM. 7. To assess cell viability; the assay plates were read using the ViewLux high-throughput CCD imager (PerkinElmer), wherein single end-point fluorescence measurement was acquired (excitation 405/10; emission 540/25 nm). 8. Detection reagent SteadyGlo Luciferase (Promega) was added to the assay plate. 10. Luminescence is then measured on the ViewLux imager equipped with a clear emission filter using a 2 sec exposure. […]
On the % scale 0 is the no-effect control and ±100 the full control effect; potency means the concentration at half of the fitted maximal effect.

| SMILES | Potency | activity change, negative = inhibition |
| --- | --- | --- |
| COc1ccc(C)cc1Nc1nc(N)c2cc(OC)c(OC)cc2n1 | – | -12.3% [at 11.4 µM] |
| O=C(Nc1ccc(Cl)c(Cl)c1)c1cccc(S(=O)(=O)NCc2cccnc2)c1 | 1.58 µM (active) | – |
| CCc1cc[n+](C2=C([O-])c3ccccc3C(=O)/C2=N\S(=O)(=O)c2cccs2)cc1 | 20 µM (active) | – |
| O=c1cnnc(N/N=C/c2ccccn2)[nH]1 | 1.41 µM (active) | – |
| O=C(c1ccco1)N1CCN(c2ccnc3cc(Cl)ccc23)CC1 | 14.1 µM (active) | – |
| Oc1ccc(C2CNCc3sccc32)cc1O (stereo unspecified) | inactive | – |
| CC(C)(O)C#Cc1ccc([C@@H]2C[C@H]3CN(c4ccccc4)C(=O)[C@]34CCCN24)s1 | inactive | – |
| CCN(Cc1ccccc1)S(=O)(=O)c1ccc(C(=O)Nc2nnc(C3CC3)o2)cc1 | 2.24 µM (active) | – |
| Cc1ccc(Cc2cnc(NC(=O)/C(C#N)=C/c3ccc(-c4cccc([N+](=O)[O-])c4)o3)s2)cc1 | inactive | – |
| O=C(/C=C/c1ccccc1)c1cc(Br)ccc(=O)c1O | inactive | – |
| COc1ccc(/C(C)=N/NC(=O)c2cccc(S(=O)(=O)N3CCCC3)c2)c(O)c1 | 3.98 µM (active) | – |
| Cc1ccn2c(Nc3ccccc3C)c(-c3ccccn3)nc2c1 | 5.01 µM (active) | – |
| CCc1cc(-c2nnn(CCC3COCCO3)c2CC)ccc1-c1cn(CCc2c[nH]c3ccccc23)nn1 (stereo unspecified) | 4.47 µM (active) | – |
| Cn1nnnc1Sc1ncnc2scc(-c3ccsc3)c12 | 11.2 µM (active) | – |
| NC(Cc1ccc(F)cc1)c1csc(Nc2cc(NCc3ccco3)ncn2)n1 (stereo unspecified) | – | 0.881% [at 11.4 µM] |
| CCCC(=O)NC(c1ccc(C)cc1)c1ccc2cccnc2c1O (stereo unspecified) | 2 µM (active) | – |
| CC1Cc2cc(-c3csc(NC(=O)Cc4cccs4)n3)ccc2N1S(C)(=O)=O (stereo unspecified) | 1.41 µM (active) | – |
| NC(=S)n1[nH]c(-c2ccc([N+](=O)[O-])cc2)c(N=Nc2cccc(Cl)c2)c1=O | 3.55 µM (active) | – |
| COc1cccc(/C=N/NC(=O)c2cc(-c3ccccn3)nc3ccccc23)c1O | 2.82 µM (active) | – |
| CC(=O)Nc1cc(-c2ccc(C(=O)NC3CC3)cc2)cn2c(-c3cccc(C(C)=O)c3)cnc12 | inactive | – |
| O=[N+]([O-])c1cc(O)c2ncccc2c1 | 3.16 µM (active) | – |
| Cc1ccc(C)c(S(=O)(=O)N2CCN(Cc3ccc(O)c4ncccc34)CC2)c1 | 2.82 µM (active) | – |
| CC1CCCCN1C(=O)C1CCN(c2nc(-c3ccccc3)nc3c2CCC3)CC1 (stereo unspecified) | 22.4 µM (active) | – |

| SMILES | Potency | activity change, negative = inhibition |
| --- | --- | --- |
| COc1ccc(/C=N/NC(=O)c2nc(-c3ccccc3)n(-c3ccccc3)n2)c(O)c1 | 8.91 µM (active) | – |
| Cc1cccc(OCC(=O)Nc2ccc3c(c2)nc(CCN2CCN(c4ccccn4)CC2)n3C)c1 | 14.1 µM (active) | – |
| O=S(=O)(Cc1cc(NCc2ccccc2)nc(-c2ccccn2)n1)c1ccccc1 | inactive | – |
| O=C(CNC(=O)c1ccc(F)cc1)N/N=C/c1cc(Br)ccc1OC(=O)/C=C/c1ccco1 | 8.91 µM (active) | – |
| CC1(C)c2[nH]c3ccccc3c2C[C@H]2C(=O)N(Cc3ccccc3F)C(=O)N21 | 17.8 µM (active) | – |
| CCN(CC)c1ccc(/C=N/NC(=O)c2cccc(S(=O)(=O)N3CCOCC3)c2)c(O)c1 | 0.891 µM (active) | – |
| Oc1ccc(C[C@@H]2CNCCN2CCc2cc(C(F)(F)F)cc(C(F)(F)F)c2)cc1 | – | -21.2% [at 11.4 µM] |
| CC(C)CC(=O)NC(=S)NNC(=O)c1ccc(NC(=O)C2CCCCC2)cc1 | – | 8.7% [at 11.4 µM] |
| N#Cc1ccccc1NC(=O)C1SC(=Nc2ccccc2)C(C(=O)Nc2ccc(Cl)cc2)=C1N (stereo unspecified) | – | -20.6% [at 11.4 µM] |
| Cc1cccc(OCCSc2nc3ncnc(N)c3[nH]2)c1 | inactive | – |
| CN(Cc1ccccc1)C(=O)c1ccc(NC(=O)C2CCN(C(=O)OC(C)(C)C)CC2)cc1 | 7.08 µM (active) | – |
| c1cc2c(cc1-c1cnc3n1CCC3)OCCO2 | inactive | – |
| CCc1ccc(N2CC(C(=O)N/N=C/c3cc([N+](=O)[O-])ccc3O)CC2=O)cc1 (stereo unspecified) | 10 µM (active) | – |
| CCc1ccc(-n2cc(-c3ccc(F)cc3)[n+]3c2SCCC3)cc1 | 17.8 µM (active) | – |
| COc1ccc(C(=O)N2CCN(c3nc(C4CC4)nc4sc(C)c(C)c34)CC2)cc1 | 17.8 µM (active) | – |
| CCOC(=O)c1cnc2ccc(OC)cc2c1Nc1ccc(N2CCN(C)CC2)cc1 | inactive | – |
| CC[n+]1c(/C=C/N(C)c2ccccc2)oc2ccc(F)cc21 | 15.8 µM (active) | – |
| CN1CCN(c2cc(-c3cc(O)c4ncccc4c3)ccn2)CC1 | 14.1 µM (active) | – |
| CC(C)C[C@H](NC(=O)c1[nH]cnc1C(=O)Nc1ccc(CNC(=O)OC(C)(C)C)cc1)C(=O)OCc1ccccc1 | – | -24.4% [at 11.4 µM] |
| O=C(CC1NCCc2ccccc21)Nc1ccc(Cl)cc1 (stereo unspecified) | – | 5.88% [at 11.4 µM] |
| COc1cc([N+](=O)[O-])cc(/C=N/NC(=O)C(C)Nc2cccc3ccccc23)c1O (stereo unspecified) | – | 8.76% [at 11.4 µM] |
| O=C(N/N=C/c1ccc([N+](=O)[O-])s1)c1ccccc1 | 7.94 µM (active) | – |
| Cc1ccc(OCC(=O)N/N=C/c2cccc3cccnc23)cc1 | 20 µM (active) | – |
